Assay results: PubChem BioAssay (NCATS)
Results filed as inconclusive are left out. A call without a number means that no potency is given here. Activity calls are given as the source filed them. The call rests on the fitted dose curve; in most records, active means well fitted inhibition curve with a large enough effect; inconclusive means small, poorly fitted or top-dose-only effect; inactive means flat fitted curve, though single readings scatter. Peptide text beside a SMILES is read from it.

test system: CP203; assay: qHTS profiling for inhibitors of Plasmodium falciparum proliferation (AID 504749); further: nearly all actives have a fitted effect of over 60% in size; conditions: P. falciparum in erythrocytes, SYBR Green DNA, 72 h; series mostly up to 12.8 µM
Method in brief: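 Each compound contacts P. falciparum-infected red blood cells for 72 h at 37 C; lysis buffer (Tris, EDTA, saponin, Triton X, SYBR Green I) is added and fluorescence measured next morning; values normalized to controls.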
Potency means the concentration at half of the fitted maximal effect.

Compound	Potency
CCC(C)C(=O)OC1CCC=C2C=CC(C)C(CCC3CC(O)CC(=O)O3)[C@@H]21 (stereo not given in full)	inactive
C[C@]1(c2ccccc2)OC(C(=O)O)=CC1=O	inactive
OCC1OC([S-])[C@H](O)C(O)C1O.[Au+] (stereo not given in full)	inactive
CN1CC(=O)N=C1N	inactive
CNC1CC(N)[C@H](O)[C@@H](O[C@@H]2OC(CO)C3OC4(OC(C(N)CO)C(O)C(O)C4O)O[C@@H]3[C@H]2O)C1O (stereo not given in full)	inactive
COC1C=CO[C@@]2(C)Oc3c(C)c(O)c4c(O)c(c(C=NN5CCN(C)CC5)c(O)c4c3C2=O)NC(=O)/C(C)=C\C=CC(C)C(O)[C@@H](C)C(O)C(C)[C@H](OC(C)=O)C1C (stereo not given in full)	4.26 µM (active)
CC(=O)N[C@@H]1C(O)OC(CO)C(O)C1O (stereo not given in full)	inactive
CCC(CCC(C)C1CCC2C3CC=C4CC(O)CC[C@@]4(C)C3CC[C@@]12C)C(C)C (stereo not given in full)	inactive
O=C1OC(CO)C(O)C(O)C1O (stereo not given)	inactive
COc1ccc(CC(N)C(=O)NC2C(CO)OC(n3cnc4c(N(C)C)ncnc43)C2O)cc1 (stereo not given)	1.51 µM (active)
CCCC(=O)O[C@]1(C(=O)CO)CCC2[C@@H]3CCC4=CC(=O)CC[C@]4(C)C3C(O)C[C@]21C (stereo not given in full)	inactive
COC(=O)C(Cc1ccccc1)NC(=O)C(N)CC(=O)O (stereo not drawn) (H-Asp-Phe-OMe; configuration not given here)	inactive
CC[C@@]12CCCN3CCc4c(n(c5ccccc45)[C@](O)(C(=O)OC)C1)C32 (stereo not given in full)	inactive
CC1(C)SC2C(N3C(=O)C(c4ccccc4)NC3(C)C)C(=O)N2C1C(=O)O (stereo not given)	inactive
CC1CCC(C(C)C)C(=O)C1 (stereo not given)	inactive
CC(=O)N[C@H](CC(C)C)C(=O)O	inactive
CC(C)C1CCC(C(=O)NC(Cc2ccccc2)C(=O)O)CC1 (stereo not given)	inactive
COc1ccc2cc(C(C)CO)ccc2c1 (stereo not given)	inactive
COc1ccc2cc1Oc1ccc(cc1)CC1c3c(cc4c(c3Oc3cc5c(cc3OC)CCN(C)C5C2)OCO4)CCN1C (stereo not given)	12 µM (active)
CC1C2CCC3C4CC=C5CC(N(C)C)CC[C@@]5(C)C4CC[C@@]32CN1C (stereo not given in full)	inactive
C[C@]12C=CC(=O)C=C1CCC1C2C(O)C[C@]2(C)C1CC[C@]2(O)C(=O)CO (stereo not given in full)	inactive
COc1ccc2c(c1)N(C[C@@H](C)CN(C)C)c1ccccc1S2	inactive
CCOC(=O)C1=CC(OC(CC)CC)C(NC(C)=O)C(N)C1 (stereo not given)	inactive
CN(C)CCc1c[nH]c2ccc(CC3COC(=O)N3)cc12 (stereo not given)	inactive
NCC1CCC(N)C(O[C@@H]2C(O)[C@H](O[C@H]3OC(CO)C(O)C(N)C3O)[C@@H](N)C[C@H]2N)O1 (stereo not given in full)	inactive
OCC1O[C@H](OC2C(CO)O[C@@](O)(CO)C2O)C(O)C(O)C1O (stereo not given in full)	inactive
CC1(C)OC2CO[C@]3(COS(N)(=O)=O)OC(C)(C)OC3C2O1 (stereo not given in full)	inactive
CC(=O)OC1CCC2C3CCc4cc(O)ccc4C3CCC12C (stereo not given)	inactive
CN(C)CCCOC1C(C(O)CO)OC2OC(C)(C)O[C@@H]21 (stereo not given in full)	inactive
COc1cc(C2c3cc4c(cc3C(O[C@@H]3OC5COC(c6cccs6)OC5C(O)C3O)C3COC(=O)C23)OCO4)cc(OC)c1O (stereo not given in full)	3.79 µM (active)
